# Source: PubChem
# USP30 block: inhibitors of human USP30 deubiquitinase; inhibition, % at 25 µM; AID 1645860, 2021; 47,000 compounds, 5.3% hits; Ubiquitin carboxyl-terminal hydrolase 30 (Homo sapiens), Q70CQ3; purified USP30, Ub-rhodamine cleavage fluorescence
# USP17 block: inhibitors of human USP17 deubiquitinase | purified USP17, Ub-rhodamine cleavage fluorescence, 3 h | inhibition, % at 50 µM | 47,000 compounds, 6.5% hits | AID 1645855, 2021
# Target sequence (A8MUK1 whole entry, looked up): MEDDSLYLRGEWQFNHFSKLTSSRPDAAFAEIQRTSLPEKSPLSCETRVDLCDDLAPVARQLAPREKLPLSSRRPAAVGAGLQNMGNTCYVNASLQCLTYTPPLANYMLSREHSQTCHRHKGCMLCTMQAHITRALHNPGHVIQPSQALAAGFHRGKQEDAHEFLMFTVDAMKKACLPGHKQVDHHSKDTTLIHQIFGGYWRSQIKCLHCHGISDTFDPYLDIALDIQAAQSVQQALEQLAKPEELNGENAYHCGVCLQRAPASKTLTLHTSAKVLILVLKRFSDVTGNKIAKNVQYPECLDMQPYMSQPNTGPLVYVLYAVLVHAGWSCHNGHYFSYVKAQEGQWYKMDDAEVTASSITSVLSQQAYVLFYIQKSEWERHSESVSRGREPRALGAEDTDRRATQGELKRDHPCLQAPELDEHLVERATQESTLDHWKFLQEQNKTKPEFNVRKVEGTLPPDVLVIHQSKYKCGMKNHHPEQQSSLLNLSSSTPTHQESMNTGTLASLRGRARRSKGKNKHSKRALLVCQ
# A number is an active result; 0 = inactive; - = not tested or not shown. The list is not random: actives were taken first. Their share in the collection is about 9.6%. Cut-off read from the data, not from the text of the source: active = inhibition above about 30%; inactive = the rest.
SMILES,USP30 block,USP17 block
CCN1CCCC1CNc1ncnc2c1[nH]c1ccccc12 (stereo not drawn),0,0
O=C(Nc1cc(Cl)ccc1-n1cncn1)c1ccc(-n2cccn2)cc1,0,0
Cc1cccc(NC(=O)CC2C(=O)N(Cc3cccnc3)c3nc4ccccc4n32)c1 (stereo not drawn),0,0
Cc1nnc(NCc2cccnc2)c2c1nnn2Cc1ccccc1Cl,60,0
Cc1cc(C(=O)N2C[C@@H](O)[C@H](N3CCOCC3)C2)c2c(C)noc2n1,0,0
COCC1CN(C(=O)c2cccn2C)Cc2cn(CC3CC3)nc21 (stereo not drawn),0,0
Cc1ccc(C(C)C)c(OCC(=O)Nc2ccc(S(=O)(=O)Nc3cc(C)nc(C)n3)cc2)c1,0,0
COc1cccc2sc(N3CCN(c4nc5ccccc5s4)CC3)nc12,0,77
COc1cccc(CNC(=O)CC(c2cccc(F)c2)n2cccc2)c1 (stereo not drawn),0,0
COc1cc2oc(C)cc(=O)c2c(O)c1CO,0,0
COc1cc(-c2nnc(CSc3ccc(C(F)(F)F)cn3)o2)cc(OC)c1OC,38,0
Cc1ccc(OCC(=O)Nc2onc3c2CCCC3)cc1,0,0
O=C(Nc1ccc(-c2ccno2)cc1)C1CCN(S(=O)(=O)c2cccnc2)CC1,0,0
Cc1cc(N2CCCCC2)nc2ccc(NC(=O)CCC(=O)NC(C)c3ccc4c(c3)OCCO4)cc12 (stereo not drawn),0,36.5
COc1ccc(-c2nnc(SCC(=O)Nc3ccc(C)cc3)n2C2CCCCC2)cc1OC,48,34
Cc1cc(C)c2nc(N3C(=O)c4oc5ccccc5c(=O)c4C3c3ccco3)sc2c1 (stereo not drawn),0,0
COCCn1c(C(=O)Nc2ccccc2Cl)cc2c(=O)n(C)c(=O)n(C)c21,0,36
CC(C)CC(NS(=O)(=O)c1ccc2c(c1)CCCC(=O)N2)C(=O)NC1CCCCCC1 (stereo not drawn),0,0
Cc1cc(OCC(=O)Nc2ccccc2F)nc(N2CCCCCC2)n1,0,0
CC(=O)c1ccc(NC(=O)COC(=O)c2c[nH]c3ccccc23)cc1,-,34
COc1ccc(-c2cnn3c2NC(=O)CC3C(=O)Nc2ccc3c(c2)OCO3)cc1 (stereo not drawn),0,0
Cc1nc2c(C)cccn2c(=O)c1Cc1nnc(SCCOc2ccccc2)n1C,0,0
CC1CCN(C(=O)c2cnc3ccccc3c2S(=O)(=O)c2ccc(Cl)cc2)CC1,38,0
N#Cc1ccc(NC(=O)Nc2ccc(OCc3ccccc3)cc2)cc1,0,34
Nc1c(-c2ccccn2)nsc1C(=O)N1CCN(c2ccccc2)CC1,0,0
SMILES,USP30 block,USP17 block
O=C(NCCc1ccccc1)c1nc(-c2ccc3cc[nH]c3c2)no1,0,48
COc1cc2ccccc2cc1C(=O)Nc1cccc(C)c1C,-,57
COc1ccc(OCc2nn3c(-c4ccccc4Cl)nnc3s2)cc1,32,0
Cc1ccc(CN2Cc3cc4ccc(C)c(C)c4nc3OC2=O)o1,0,0
Cc1ccccc1-c1noc(-c2ccccc2OCC(=O)NC(C)C)n1,49.3,61.8
Cc1ccccc1Cn1cc(S(=O)(=O)N2CCCCCC2)ccc1=O,37,0
Cc1nc2ccn(Cc3ccco3)c(=O)c2cc1C(=O)NCCCc1ccco1,0,0
Cc1[nH]c2ccccc2c1C(=O)CSc1nnc(-c2cccc(S(=O)(=O)N3CCOCC3)c2)n1-c1ccc(F)cc1,0,0
CC(Oc1nncc2ccccc12)C(=O)Nc1ccc(S(=O)(=O)N2CCCC2)cc1 (stereo not drawn),0,0
Cn1c(=O)cc(SCC(=O)NC2CCN(Cc3ccccc3)CC2)c2ccc(Cl)cc21,50.2,33.5
CCOc1ccc(N2Cc3ccc(OC)c(OC)c3C2=O)cc1,0,38.3
COc1cc(/C=C/C(=O)O)ccc1O,0,0
COC(=O)C(NC(=O)c1cccc(NC=O)c1O)C(C)O (stereo not drawn),0,0
CC1CN(S(=O)(=O)c2ccc3ncsc3c2)Cc2ccccc2N1C (stereo not drawn),0,0
c1cc2c(cc1-c1nnc(C3(c4ccc5c(c4)OCO5)CCOCC3)o1)OCCO2,33,0
CC1CC(=O)Nc2cc(S(=O)(=O)NCc3ccccc3)ccc2S1 (stereo not drawn),0,0
Cc1ccc(NC(=O)NCc2nnnn2-c2ccccc2)cc1,0,0
O=C(C1CCCCC1)N1CCN(c2nc3c(F)cccc3s2)CC1,0,0
Cc1cccc(C(=O)Nc2noc3nc(C)ccc23)c1,-,36
NC(=O)C[C@H](NC(=O)[C@H](Cc1ccccc1)n1c(=O)[nH]c2ccccc2c1=O)C(=O)N[C@@H](Cc1ccccc1)C(=O)O,0,0
O=c1[nH]c(C2CCN(S(=O)(=O)c3ccccc3)CC2)nc2c1nnn2Cc1c(Cl)cccc1Cl,39,0
CCCCNC(=O)C1Sc2nnc(-c3ccccc3)n2NC1c1ccccc1 (stereo not drawn),50,0
CC(=O)Nc1ccc(C(=O)Nc2cc(-c3ccccn3)no2)cc1,0,0
Cc1ccccc1Cn1nnc2c(=O)n(Cc3nc(-c4ccccc4)no3)cnc21,0,0
Cc1cnn(CC2CCCN2Cc2noc(C(C)(C)C)n2)c1 (stereo not drawn),0,0
SMILES,USP30 block,USP17 block
Cc1nc(SCC(=O)c2ccc(Cl)cc2)c2oc3ccccc3c2n1,0,0
COCCCN1CCS(=O)(=O)c2c(Cl)c(F)nc(Oc3ccc(C#N)cc3)c21,0,80
O=c1[nH]c(C2CCN(S(=O)(=O)c3ccc(S(=O)(=O)NC4CC4)cc3)CC2)nc2c1nnn2Cc1cccc(F)c1,0,0
Cc1nn(-c2ccccc2)c(C)c1C(=O)OC(C)C(=O)Nc1cc(C(F)(F)F)ccc1Cl (stereo not drawn),0,0
Cc1noc(C)c1CN1C[C@H](OCc2cccnc2)[C@H]2OCCC[C@H]21,0,0
Cc1c(Cl)cccc1NS(=O)(=O)c1ccc(NC(=O)Nc2ccccc2)cc1,33.7,39.4
COc1ccc(C(=O)Nc2cc(-c3cccnc3)no2)cn1,0,0
CC(C)n1nnc2cc(C(=O)N(C)CC(=O)Nc3ccc(F)cc3)ccc21,0,0
Cc1nc(CO[C@H]2CN(C(=O)c3ccoc3C)[C@@H]3COC[C@H]23)cs1,0,0
COc1cc(N)c(Cl)cc1C(=O)OCC(=O)Nc1ccc(N2CCOCC2)cc1,0,38
COc1ccc(Cc2nc3c4c(-c5ccccc5)c(-c5ccccc5)n(Cc5ccco5)c4ncn3n2)cc1OC,0,0
COc1cc2c(cc1OC)-c1c(c(C(=O)NCC3CCCO3)nn1-c1ccccc1F)C2 (stereo not drawn),0,0
Cc1ccc(-c2cc(NC(=O)C(C)C)c(=O)n(CC(=O)Nc3cccc(Cl)c3)n2)cc1,0,0
O=C(Nc1ccc(F)c(Cl)c1)c1ccc(N2CCCC2)nn1,0,0
